Screening data deposited in PubChem by National Center for Advancing Translational Sciences (NCATS).
Tau FP inhib: inhibitors of human tau fibril formation | K18 P301L tau heparin fibrillization, Alexa594 FP, 6 h | actives 0.39% (n = 280,000) | AID 1468 | Potency, µM (titrated, usually from 57.7 µM), hits mostly inhibitors | P10636; note: nearly all actives have a fitted effect of over 55% in size
Target sequence (P10636 561-689 P618L limits assumed): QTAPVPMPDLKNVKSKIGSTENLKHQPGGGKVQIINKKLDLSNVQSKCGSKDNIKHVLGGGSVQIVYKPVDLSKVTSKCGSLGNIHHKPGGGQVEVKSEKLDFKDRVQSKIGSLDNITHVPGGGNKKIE
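K18 P301L tau (15 uM unlabeled/0.24 uM Alexa 594-labeled, final) + compound + heparin 20 uM final; 100 mM NaOAc pH 7; 6 hr 37 C; ThT 30 uM final added, 1 hr RT; FP ex 555/em 632 nm.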
Tau fibril ThT: blocks human tau fibril formation measured by thioflavin T; P10636; recombinant tau K18 P301L, heparin-induced fibrillization, ThT fluorescence; Potency, µM (series often up to 57.4 µM), usual class: inhibitors; actives 2.1% (n = 270,000); note: nearly all actives have a fitted effect of over 55% in size
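Aggregation was driven by heparin (20 uM final) acting on recombinant tau […] bearing P301L in 100 mM sodium acetate pH 7; fibrils were detected with Thioflavin T.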
Tau fluor counter: counter-screen for tau fibril formation inhibitors; tau K18 P301L (four-repeat tau fragment) Alexa594 fluorescence, heparin fibrillization; Potency, µM (doses to about 57.7 µM); actives 0.93% (n = 280,000); note: nearly all actives have a fitted effect of over 55% in size
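Human K18 P301L tau (15 uM unlabeled plus 0.24 uM Alexa 594-labeled, final) in 100 mM sodium acetate pH 7 was mixed with compound and 20 uM heparin and incubated 6 hr at 37 C.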
TR SRC2 fluor cs: Texas Red fluorescence interference in TRb-SRC2 counter-screen; AID 1479; Potency, µM (doses to about 106 µM); TRb/SRC2 Texas Red total fluorescence interference; actives 0.29% (n = 280,000); active = well fitted curve in either direction with a large enough effect; inconclusive = small, poorly fitted or top-dose-only effect
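Human TRb ligand-binding domain at 0.6 uM with 20 nM Texas Red SRC2 peptide in Tris buffer containing 1 uM T3 and 5% DMSO, incubated with compound 5 h at ambient temperature. Total fluorescence (555/632 nm) calculated as parallel + 2 × perpendicular.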
TRb SRC2 PPI: inhibitors of human thyroid hormone receptor beta-SRC2 interaction. P10828. TRbeta-SRC2 peptide binding, fluorescence polarization; receptor liganded with 1 µM T3. Potency, µM (series often up to 106 µM), hits mostly inhibitors. actives 0.065% (n = 280,000). AID 1469; note: nearly all actives have a fitted effect of over 50% in size
Target sequence (P10828 whole entry, looked up): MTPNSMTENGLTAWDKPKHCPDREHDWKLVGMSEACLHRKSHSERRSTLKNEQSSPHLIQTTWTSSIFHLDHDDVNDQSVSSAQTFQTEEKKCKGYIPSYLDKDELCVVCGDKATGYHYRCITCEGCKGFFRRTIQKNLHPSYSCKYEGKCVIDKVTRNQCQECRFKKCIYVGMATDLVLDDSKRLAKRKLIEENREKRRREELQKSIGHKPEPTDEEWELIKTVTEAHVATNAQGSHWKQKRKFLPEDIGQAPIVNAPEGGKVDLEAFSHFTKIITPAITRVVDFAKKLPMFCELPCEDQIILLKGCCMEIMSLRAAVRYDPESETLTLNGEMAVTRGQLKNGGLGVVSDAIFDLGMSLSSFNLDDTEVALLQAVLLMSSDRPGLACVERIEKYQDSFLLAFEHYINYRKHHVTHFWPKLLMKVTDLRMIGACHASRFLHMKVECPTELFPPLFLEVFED
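Fluorescence polarization of 20 nM Texas Red SRC2 peptide (20-aa NR interaction domain) bound to 0.6 uM human TRb ligand-binding domain, with 1 uM T3, after 5 hr at ambient temperature; inhibition seen as decreased polarization.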
Large screens that a line does not name were inactive; [ ] = another dose, or the depositor's remark. Most compounds without a hit are left out; they make up all but 3.1% or so of the library. Unless noted, calls come from the whole dose curve; as a rule, active = well fitted curve in the direction sought with a large enough effect; inconclusive = small, poorly fitted or top-dose-only effect, or another doubt; inactive = no such curve, though single readings can be large; an effect the other way counts as inactive or inconclusive.

COC(=O)C1=C(C)N=C2SC(C#N)=C(N)N2C1c1ccc(OCc2ccccc2)cc1 (configuration not stated)	Tau FP inhib inconclusive, Tau fibril ThT inconclusive, Tau fluor counter 7.94µM[quencher]
COc1cc(NCCCC(C)N)c2ncccc2c1 (configuration not stated)	Tau FP inhib inconclusive, Tau fibril ThT 25µM, Tau fluor counter inconclusive, TR SRC2 fluor cs 45µM[fluorescent], TRb SRC2 PPI 28µM
N#CC(=C(/N)Sc1ccccc1N)/C(C#N)=C(/N)Sc1ccccc1N	Tau fibril ThT 35.5µM, Tau fluor counter 25.1µM[quencher] (no result: Tau FP inhib)
CC(=O)/C(=C/c1ccc(N(C)C)cc1)C(=O)c1ccccc1	Tau fibril ThT 18µM, Tau fluor counter inconclusive
COc1ccc(-n2c(C)cc(/C=C3/SC(=S)N(C)C3=O)c2C)cc1	Tau fibril ThT inconclusive
Clc1ccc2c(c1)c1ccccc1n2CN1CCOCC1	Tau fluor counter inconclusive
Cc1c(O)ccc(/C(Cc2ccc3ccccc3n2)=N\N)c1O	Tau fibril ThT 7.08µM, Tau fluor counter 11.2µM[quencher]
O=C(CN1c2ccccc2S(=O)(=O)c2ccccc21)Nc1ccccc1Cl	none
CCOc1ccc(NC(=O)CCc2nnc3n(C)c(=O)c4sccc4n23)cc1	Tau fibril ThT inconclusive, TR SRC2 fluor cs 0.0355µM[quencher]
NNS(=O)(=O)c1ccc(Oc2ccc(S(=O)(=O)NN)cc2)cc1	none (no result: Tau FP inhib, Tau fibril ThT, Tau fluor counter)
CCOc1cc(C2NC(=O)c3c(sc4c3CCN(C)C4)N2)ccc1OC(=O)c1ccc(F)cc1 (configuration not stated)	Tau fibril ThT inconclusive
O=C(CSc1nnc(CNc2ccccc2)o1)N1CCc2ccccc21	none
CCCCn1c(O)c(/C=C/C=C/C=Nc2ccccc2)sc1=S	Tau FP inhib inconclusive, Tau fibril ThT 3.16µM
CCn1c(O)c(C=C2N=c3ccccc3=N2)sc1=S	none
CCc1ccc(NC(=O)C(=O)NCC(c2cccnc2)N2CCc3ccccc3C2)cc1 (configuration not stated)	Tau fibril ThT inconclusive, Tau fluor counter inconclusive, TR SRC2 fluor cs inconclusive
CCOc1cc(/C=N/NC(=O)c2cccc([N+](=O)[O-])c2)ccc1OS(=O)(=O)c1ccccc1	Tau fluor counter 14µM[quencher]
O=P1(O)Oc2c(c(-c3ccccc3)cc3ccccc23)-c2c(-c3ccccc3)cc3ccccc3c2O1	none
CCOc1ccc(/C=C2\SC(=S)NC2=O)cc1OC	Tau fibril ThT inconclusive
CCCCc1nc2c(c3c1C[C@H](C)OC3)CN(C(=O)NCCc1c[nH]c3ccccc13)CC2	none
CC(=O)CC(=O)Nc1ccc(C)cc1C	none (no result: Tau FP inhib, Tau fibril ThT, Tau fluor counter)
O=C(NCc1ccccc1)c1ccc(Cl)cc1	none (no result: Tau fibril ThT)
Cc1[nH]c2ccccc2c1CCNC(=O)c1ccc2c(c1[N+](=O)[O-])C(=O)c1ccccc1C2=O	Tau fibril ThT inconclusive, Tau fluor counter 8.91µM[quencher]
CCc1ccc(OCC(=O)Nc2cc(-c3nc4cc(C)ccc4o3)ccc2C)cc1	none
CCN1C=C(Cc2ccccc2C)C2=C(C1)C(c1ccccc1C)C(C#N)=C(N)O2 (configuration not stated)	Tau fibril ThT inconclusive, TR SRC2 fluor cs 44.7µM[fluorescent], TRb SRC2 PPI inconclusive
O=C(c1cnc2n(c1=O)CCS2)N1CCc2ccccc21	none
Cc1cccc(N2CCN(c3ccc(NC(=O)/C=C(/C(=O)O)c4ccccc4)cc3)CC2)c1	Tau FP inhib inconclusive, Tau fibril ThT 8.9µM, Tau fluor counter inconclusive
CCC(=O)Nc1cc(C(=O)O)ccc1Sc1ccc(C)cc1	none
O=C(/C=C/c1ccc(O)c(O)c1)OCCc1ccccc1	Tau FP inhib inconclusive, Tau fibril ThT inconclusive, Tau fluor counter 11µM[quencher]
C=CCc1cccc(CNc2nc3ccccc3n2CC)c1O	Tau fluor counter 17.8µM[quencher]
Cc1cccc(C2(c3cccc(C)c3)CC2C(=O)NCC2CCCO2)c1 (configuration not stated)	none
Oc1cc(-c2ccccc2)c2ccccc2c1	Tau FP inhib inconclusive, Tau fibril ThT 14.1µM, Tau fluor counter inconclusive
CCOC(=O)c1c(-c2ccccc2)csc1NC(=O)/C(C#N)=C/c1ccc(O)c(OC)c1	Tau fibril ThT inconclusive, Tau fluor counter 13µM[quencher]
C[C@]12CC[C@@H]3c4ccc(O)cc4CC[C@H]3[C@@H]1C[C@H](O)C2O (some centres not stated)	none (no result: Tau FP inhib, Tau fibril ThT, Tau fluor counter)
CCOc1ccc(CCNC(=O)CCn2c(=O)c3cccn3c3cccnc32)cc1	none
Cc1ccccc1C(=O)Oc1ccc(-c2csnn2)cc1	Tau fibril ThT inconclusive
COc1ccc(/C=C/C(=O)c2cc3c(cc2N)OCO3)cc1	Tau fibril ThT 2.8µM, Tau fluor counter 16µM[quencher]
N#CNC(=Nc1ccc(Cl)cc1)Oc1ccccc1	none (no result: Tau fibril ThT)
CN(C)c1ccc(/C=C2\CCC/C(=C\c3ccccc3)C2=O)cc1	Tau fibril ThT 2µM, Tau fluor counter inconclusive
Cc1ccc(-c2nc(C)sc2CC(=O)OCC(=O)Nc2cccc([N+](=O)[O-])c2)cc1	Tau fluor counter inconclusive
Nc1c(C(=O)c2ccccc2)sc(Nc2ccc(Cl)c(Cl)c2)c1C(=O)Nc1ccccc1	Tau fibril ThT 20µM, Tau fluor counter inconclusive
CCOc1ccc(Nc2cc(Nc3ccccc3OCC)nc(C=C(C#N)C#N)n2)cc1	Tau fibril ThT 2.82µM
O=C(Nc1nn[nH]n1)c1cc(-c2ccc(Cl)c(Cl)c2Cl)nc2ccccc12	none
O=S(=O)(Nn1c(O)c(C=C2N=c3ccccc3=N2)sc1=S)c1ccccc1	Tau fibril ThT 11.2µM, Tau fluor counter inconclusive
COc1ccc(C2=CC(=O)C=CC2=O)cc1	Tau FP inhib 35.5µM, Tau fibril ThT 14.1µM, Tau fluor counter inconclusive
COc1ccc(N2C(=O)C(CC(=O)Nc3ccc(F)cc3)N(CCC3=CCCCC3)C2=O)cc1 (configuration not stated)	none
C=CCc1cccc(CNc2nc3ccccc3n2CCC)c1O	Tau fluor counter 14.1µM[quencher]
COc1ccc(/C=C/C(=O)c2ccc(O)cc2O)cc1	Tau fibril ThT 11µM, Tau fluor counter inconclusive
O=C(O)/C=C\c1ccc(O)c(O)c1	none (no result: Tau FP inhib, Tau fibril ThT, Tau fluor counter)
CCOC(=O)c1cccc(NC(=O)CC2C(=O)N(c3ccc(OC)cc3)C(=O)N2C2CCCC2)c1 (configuration not stated)	none
CCOc1ccc(/C=C/C2=Cc3c(sc(NC(=O)CSc4n[nH]c(N)n4)c3C#N)C(C)(C)C2)cc1	Tau fibril ThT 14µM, Tau fluor counter inconclusive
COc1ccc2[nH]c(C)c(CCN(Cc3cccs3)C(=S)Nc3ccc(F)cc3)c2c1	Tau fibril ThT inconclusive, Tau fluor counter 7.9µM[quencher]
CCOC(=O)c1sc(N2N=C(C)C(N=Nc3cccc(C)c3)C2=O)nc1C (configuration not stated)	none (no result: Tau FP inhib, Tau fibril ThT, Tau fluor counter)
CC(=O)Oc1c(C)cc(O)c2ccccc12	Tau FP inhib inconclusive, Tau fibril ThT 25µM, Tau fluor counter inconclusive
Cc1[nH]nc2c1C(c1ccc(F)cc1)C(C#N)=C(N)O2 (configuration not stated)	none
